In PubChem BioAssay (Tox21):
Inconclusive results are not listed. A call without a number means that no potency is given here. Active and inactive are the calls of the source. Calls come from the whole dose curve; as a rule, active = well fitted inhibition curve with a large enough effect in the repeat runs; inconclusive = weak or mixed curves; inactive = flat fitted curve, though single readings scatter.

molecular target: Voltage-gated inwardly rectifying potassium channel KCNH2 (Homo sapiens) (UniProt Q12809); assay: Human Ether-a-go-go-Related Gene (hERG) channel small molecule antagonists: fluorescence cell-based qHTS assay (AID 1671200); details: hERG-U2OS cells, FluxOR thallium flux fluorescence; series mostly up to 76.8 µM; note: nearly all actives have a fitted effect of over 50% in size
Sequence (Q12809 whole entry, looked up): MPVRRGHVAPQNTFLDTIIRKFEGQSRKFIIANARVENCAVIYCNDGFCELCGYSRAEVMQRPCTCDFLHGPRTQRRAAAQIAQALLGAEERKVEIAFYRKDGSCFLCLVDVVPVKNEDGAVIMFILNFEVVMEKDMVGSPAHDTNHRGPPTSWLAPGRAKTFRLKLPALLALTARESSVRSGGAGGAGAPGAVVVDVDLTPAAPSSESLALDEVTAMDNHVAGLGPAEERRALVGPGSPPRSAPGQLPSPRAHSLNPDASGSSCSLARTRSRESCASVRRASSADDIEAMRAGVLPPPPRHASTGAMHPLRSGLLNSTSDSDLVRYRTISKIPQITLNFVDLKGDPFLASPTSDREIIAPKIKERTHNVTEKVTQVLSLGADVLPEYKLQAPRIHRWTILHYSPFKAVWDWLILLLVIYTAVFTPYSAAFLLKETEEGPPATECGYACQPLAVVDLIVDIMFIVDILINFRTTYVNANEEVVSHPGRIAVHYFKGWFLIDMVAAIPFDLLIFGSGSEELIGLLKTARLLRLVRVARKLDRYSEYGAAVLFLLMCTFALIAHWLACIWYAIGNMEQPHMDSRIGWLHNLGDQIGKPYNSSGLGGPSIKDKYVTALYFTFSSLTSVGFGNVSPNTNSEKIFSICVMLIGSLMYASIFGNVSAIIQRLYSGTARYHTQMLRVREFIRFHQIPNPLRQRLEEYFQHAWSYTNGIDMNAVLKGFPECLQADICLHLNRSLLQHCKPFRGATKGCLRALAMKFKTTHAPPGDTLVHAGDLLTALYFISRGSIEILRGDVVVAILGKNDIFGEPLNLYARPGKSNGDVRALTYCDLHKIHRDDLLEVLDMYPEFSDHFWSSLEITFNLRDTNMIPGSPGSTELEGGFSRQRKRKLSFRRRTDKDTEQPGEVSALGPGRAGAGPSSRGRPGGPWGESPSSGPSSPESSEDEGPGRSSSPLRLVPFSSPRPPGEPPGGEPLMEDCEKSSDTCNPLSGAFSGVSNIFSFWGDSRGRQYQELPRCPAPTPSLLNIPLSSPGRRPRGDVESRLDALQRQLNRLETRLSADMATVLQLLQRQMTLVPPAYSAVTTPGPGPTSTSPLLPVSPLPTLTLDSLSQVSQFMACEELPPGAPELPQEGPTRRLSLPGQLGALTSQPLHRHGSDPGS
Outline: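 Thallium flux as potassium surrogate: FluxOR II dye loaded 1 h at room temperature into hERG-expressing U2OS cells, then stimulus buffer added after 10 min. Kinetic 480 nm excitation/540 nm emission read, 2 min.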
Potency is the fitted concentration of half-maximal effect.

| SMILES | Potency | activity change, negative = inhibition |
| --- | --- | --- |
| CN(C)c1ccc(N=NS(=O)(=O)O)cc1 | inactive | – |
| CCCCCCCCCCCCOC(=O)c1cc(O)c(O)c(O)c1 | inactive | – |
| Cc1nc(Nc2ncc(C(=O)Nc3c(C)cccc3Cl)s2)cc(N2CCN(CCO)CC2)n1 | inactive | – |
| CCc1cccc(C)c1 | inactive | – |
| CCCSS/C(CCO)=C(\C)N(C=O)Cc1cnc(C)nc1N | 12 µM (active) | – |
| O=CC1CC1 | inactive | – |
| C[n+]1c2cc(N)ccc2cc2ccc(N)cc21 (tested in a mixture with another compound) | inactive | – |
| CC(C)(C)c1cc(CCC(=O)NCCCCCCNC(=O)CCc2cc(C(C)(C)C)c(O)c(C(C)(C)C)c2)cc(C(C)(C)C)c1O | inactive | – |
| CC1=C(/C=C/C(C)=C/C=C/C(C)=C/C(=O)Nc2ccc(O)cc2)C(C)(C)CCC1 | inactive | – |
| COc1cccc(CCc2ccccc2OCC(CN(C)C)OC(=O)CCC(=O)O)c1 (stereo not given) | inactive | – |
| C=CC/C=C/C/C=C/C/C=C/C | inactive | – |
| CCCC(=O)OCC(COC(=O)CCC)OC(=O)CCC | inactive | – |
| Nc1cc(Cl)c([N+](=O)[O-])cc1O | inactive | – |
| S=C(SSSSSSC(=S)N1CCCCC1)N1CCCCC1 | – | -18.7% [at 15.8 µM] (inactive) |
| Cc1ccc(-n2[nH]c(C)c(N=Nc3cccc(-c4cccc(C(=O)O)c4)c3O)c2=O)cc1C | inactive | – |
| CCCCCCCC/C=C\CCCCCCCC(=O)NCc1ccc(O)c(OC)c1 | inactive | – |
| C/C=C/C(=O)C1=C(C)CCCC1(C)C | inactive | – |
| CC(C(O)c1ccccc1)N(C)CCOC(c1ccccc1)c1ccccc1 (stereo not given) | 1.69 µM (active) | – |

| SMILES | Potency | activity change, negative = inhibition |
| --- | --- | --- |
| CCOC(OCC)C(=O)c1ccccc1 | inactive | – |
| CCCCNc1c(C(=O)OCC)c(C)nc2c1cnn2CC | inactive | – |
| C/C=C/C=N/NC(=O)c1ccncc1 | inactive | – |
| CCOC(=O)[C@@](C)(N)Cc1ccc(O)c(O)c1 | inactive | – |
| CCCCCCCCCC(=O)N(C)C | inactive | – |
| O=c1cccc[nH]1 | inactive | – |
| CCN(CC)CCOc1ccc(C(O)(Cc2ccc(Cl)cc2)c2ccc(C)cc2)cc1 (stereo not given) | 1.34 µM (active) | – |
| CN(C)CCN1CCOCC1 | inactive | – |
| Cc1oc(-c2ccccc2)nc1CCOc1ccc(C[C@H](Nc2ccccc2C(=O)c2ccccc2)C(=O)O)cc1 | inactive | – |
| Oc1cc2ccccc2cc1O | inactive | – |
| CC1CNCC(C)O1 (stereo not given) | inactive | – |
| CC1(C)COCN1 | inactive | – |
| O=C(O)c1cccc(Cl)n1 | inactive | – |
| CCCN(CCc1cccs1)[C@H]1CCc2c(O)cccc2C1 | 3.01 µM (active) | – |
| Clc1ccc(C(Cn2ccnc2)OCc2c(Cl)cccc2Cl)c(Cl)c1 (stereo not given) | 7.56 µM (active) | – |
| CCCCCCCCCCOCC(O)CN (stereo not given) | 23.9 µM (active) | – |
| Cc1ccc(CCn2c3c(c4cc(Cl)ccc42)CN(C)CC3)cn1 | 12 µM (active) | – |
